Experimental data taken from article PMC5540273 (PLoS ONE, 2017).
Like-named read-outs stand apart in the source and are kept apart here.

Experiments:
YES = system: T1, YES; settings: concentration: 1 μM, replicates: in singlicate; n = 1
T1 construct: gene YES1

YSK1 = system: T2, YSK1; settings: concentration: 1 μM, replicates: in singlicate; n = 1
T2 construct: gene STK25

YSK4 = system: T3, YSK4; settings: concentration: 1 μM, replicates: in singlicate; n = 1
T3 construct: gene MAP3K19

ZAK = settings: concentration: 1 μM, replicates: in singlicate; n = 1
ZAP70 = settings: concentration: 1 μM, replicates: in singlicate; n = 1
p38-alpha = system: T4, p38-alpha; settings: n = 1
T4 construct: gene MAPK14

p38-beta = system: T5, p38-beta; settings: concentration: 1 μM, replicates: in singlicate; n = 1
T5 construct: gene MAPK11

p38-delta = settings: concentration: 1 μM, replicates: in singlicate; n = 1
p38-gamma = system: T6, p38-gamma; settings: concentration: 1 μM, replicates: in singlicate; n = 1
T6 construct: gene MAPK12

[1] = concentration: 1 μM, replicates: in singlicate
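Further: KINOMEscan kinase panel screen.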

SMILES	%Inh (YES) [%]	%Inh (YSK1) [%]	%Inh (YSK4) [%]	%Inh (ZAK) [%]	%Inh (ZAP70) [%]	%Inh (p38-alpha; [1]) [%]	%Inh (p38-beta) [%]	%Inh (p38-delta) [%]	%Inh (p38-gamma) [%]	%Inh (p38-alpha; 1 µM) [%]
CS(=O)(=O)c1ccc(-c2c(-c3ncn[nH]3)sc(N3CCOCC3)c2C#N)cc1	13	0	18	0	0	6	11	34	33	–
COc1cc2ncn(-c3cc(OCC4CCCO4)c(C(N)=O)s3)c2cc1OC (stereo not drawn) [GSK204607]	12	22	53	6	0	0	0	37	0	–
C[C@@H]1CCCCN1c1cc(-c2ccc3c(N)n[nH]c3c2)nc(N)n1 [GSK2258759]	14	0	0	0	0	80	0	26	0	–
O=C(Nc1ccccc1)Nc1cccc(Oc2ccc3nccn3n2)c1	0	0	87	35	0	0	0	0	19	–
COc1ccccc1CNC(=O)c1cc(C(=O)c2ccccc2C)c[nH]1 [GSK364507]	16	0	28	24	13	–	0	39	0	93.3
COc1ccc2nc(-c3cccc(C)n3)nc(Nc3ccncc3)c2c1 [GSK204919]	13	0	13	0	0	58	0	12	0	–
O=C(O)COc1ncnc2cc(-c3ccc4[nH]ncc4c3)sc12	0	0	83	6	14	20	16	32	21	–
Fc1cc(Cl)ccc1Nc1ccnc2cc(-c3ccc(CN4CCCCC4)o3)ccc12 [GW560116]	1	17	5	0	0	36	0	40	9	–
O=C(Nc1n[nH]c2nc(-c3nccs3)c(Br)cc12)C1CC1 [SB-742251]	16	9	95.4	7	0	0	0	20	0	–
CC(=O)Nc1nc2cnc(Nc3cc(NC(=O)c4cccc(CCC#N)c4)ccc3C)nc2s1	3	0	19	0	0	77	17	16	32	–
O=C(Nc1n[nH]c2nc(-c3nccs3)c(Br)cc12)C1CCCC1 [SB-742609]	10	5	62	9	0	0	0	47	0	–
COC(=O)c1c(-c2ccccc2)c2cc(OC)ccc2c(=O)n1Cc1ccccc1	0	1	0	20	0	36	7	42	0	–
CC(C)(C)c1ccc(C(=O)Nc2cn3cc(-c4cccnc4)ccc3n2)cc1	10	1	66	19	0	1	30	46	21	–
O=S(=O)(c1ccc(-c2ccnc3[nH]ccc23)cc1)N1CCCC1 [GSK846226]	8	21	63	0	0	6	0	11	6	–
Cc1cc(-c2ccc3c(c2)CC[C@@H](N[C@@H](C)c2ccccc2)C3)cnc1N.Cl [GW412617]	4	0	100	1	0	0	0	25	0	–
Cc1cccc(-c2nc(Nc3ccncc3)c3ccccc3n2)n1 [GW855857]	0	0	0	4	0	16	1	0	24	–
Cc1cc(N2Cc3ccccc3C2)nc(Nc2ccc(S(=O)(=O)N3CCOCC3)cc2)n1.Cl [GSK1669917]	5	0	0	0	0	3	0	46	3	–
COc1ccc(CNC(=O)NC2CCN(c3ccnc(Nc4cc(OC)c(OC)c(OC)c4)n3)C2)cc1 (stereo not drawn) [GSK1379748]	0	9	13	5	3	12	0	26	0	–

SMILES	%Inh (YES) [%]	%Inh (YSK1) [%]	%Inh (YSK4) [%]	%Inh (ZAK) [%]	%Inh (ZAP70) [%]	%Inh (p38-alpha; [1]) [%]	%Inh (p38-beta) [%]	%Inh (p38-delta) [%]	%Inh (p38-gamma) [%]	%Inh (p38-alpha; 1 µM) [%]
CCCc1ccc(S(=O)(=O)NC2CCN(c3ccnc(Nc4ccc(F)cc4)n3)C2)cc1 (stereo not drawn) [GSK1379715]	22	100	31	67	0	3	0	29	0	–
O=C1NC(=O)C(N2CCc3ccccc32)=C1c1ccccc1Cl [SB-373598]	10	0	0	17	0	0	35	6	18	–
Cl.Oc1ccc(-c2nc(-c3ccccc3)[nH]c2-c2ccncc2)cc1 [SB-428218]	17	4	13	10	0	63	0	43	0	–
Cc1ccc(C(=O)Nc2ccc(Nc3ccnc4cc(-c5ccccn5)ccc34)cc2O)cc1.Cl [GW440146]	42	0	14	48	9	0	0	42	11	–
COC(=O)c1c(-c2ccccc2)c2cc(C(=O)O)ccc2c(=O)n1Cc1ccccc1	0	0	0	0	31	24	19	21	0	–
Cc1cc(NCC(c2ccccc2)c2ccccc2)nc(NCc2ccc(C(F)(F)F)cc2)n1 [GW497681]	0	0	13	0	7	7	0	45	0	–
COc1ccc(Nc2nccc(-c3cccc(NC(=O)c4cc5cc(F)ccc5[nH]4)c3)n2)cc1 [GSK1229782]	29	31	79	22	0	27	0	45	48	–
NC(=O)c1nnc2ccccc2c1N	0	2	88	0	0	71	0	0	43	–
COc1cc2ncnc(Nc3ccc4nc(-c5ccccc5)[nH]c4c3)c2cc1OC.Cl [GW282450]	5	6	35	0	0	1	0	36	0	–
Cn1ccc2ncnc(Oc3cccc(C(=O)Nc4ccccc4)c3)c21	1	0	1	0	0	0	6	3	0	–
Cc1ccc(NC(=O)Nc2cccc(Cl)c2)cc1-c1ccc(C(=O)Nc2ccncc2)cc1 [GSK1398468]	13	14	92.3	68	20	37	3	37	0	–
Fc1cccc(COc2nnc(-c3ccc4c(c3)CCO4)o2)c1	0	0	31	0	0	15	0	4	0	–
Fc1cc(Cl)ccc1Nc1ccnc2cc(I)ccc12 [GW551191]	15	0	49	20	0	30	0	41	1	–
COc1ccc(C2=C(Nc3cccc(C(=O)O)c3)C(=O)NC2=O)cc1 [SB-390765]	11	0	0	13	0	4	6	2	29	–
Clc1cc(Cl)cc(Nc2ccnc(Nc3cc(Cl)cc(Cl)c3)n2)c1 [GSK175726]	20	3	0	2	0	26	0	12	40	–
Cc1cccc(-c2nc(Nc3ccc4[nH]ncc4c3)c3ccccc3n2)n1 [GW857175]	13	0	19	0	31	0	32	0	50	–
O=C(Nc1ccc2c(c1)OCO2)NC1CCN(c2ccnc(Nc3ccc(F)cc3)n2)C1 (stereo not drawn) [GSK1379724]	0	0	39	28	0	0	0	37	0	–
